This note sets out measurements from PubChem BioAssay (NCI).

This is part of a sample that, as a whole, favours compounds with a hit. Of some 83,000 tested, about 20% had one in any assay.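 Testing used 96-well plates and a 48-hour single-concentration exposure. Example: -40 means 40% of the starting cells died.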 Values without a mark were called inactive. Active and inactive are the calls of the source. The calls were made as follows: active = growth percent below 10; inactive = the rest.

Among the test systems are NCI-H23 lung; NCI-H226 lung; NCI-H322M lung; HOP-62 NSCLC; NCI-H460 lung; HOP-92 NSCLC; NCI-H522 lung; A549/ATCC NSCLC; 786-0 renal; COLO 205 colon; DU-145 prostate; K-562 leukemia; MALME-3M melanoma; MDA-MB-231 breast; RXF 393 renal; SF-268 CNS; SF-295 CNS; SF-539 CNS; UACC-257 melanoma; M14 melanoma.
Assay in all cases: NCI-60 one-dose screen, 48 h (100 = growth as untreated, 0 = no growth, -100 = all killed)
Holding throughout (details): 10 µM

As for `O=C(OCc1ncc(-c2ccc(C(F)(F)F)cc2)c(NC2CCCCCC2)n1)c1c(F)c(F)c(F)c(F)c1F`, the growth in the assay on NCI-H23 lung is 63.1%; in the assay on NCI-H226 lung it was 77.7%; in the assay with NCI-H322M lung it was 87.6%; in the assay on HOP-62 NSCLC it was 83.5%; in the assay on NCI-H460 lung it was 63.5%; with HOP-92 NSCLC, 6.29% (active). For the same compound, the growth is 38.4% with NCI-H522 lung; 48.9% in the assay with A549/ATCC NSCLC; 74.3% with 786-0 renal; 59.2% in the assay on COLO 205 colon; 77.2% with DU-145 prostate; 31.9% with K-562 leukemia. The growth in the assay on MALME-3M melanoma was -14.4% (active); in the assay with MDA-MB-231 breast, 81.4%; with RXF 393 renal it was 64.3%; in the assay with SF-268 CNS, 72.5%; with SF-295 CNS, 24.5%; with SF-539 CNS it was 96.3%. In addition, the growth in the assay on UACC-257 melanoma was 34.9%; with M14 melanoma, 43.7%.

Consider `CCc1ccc(-c2nnc(COc3ccc(-c4nc5ccccc5[nH]4)cc3OC)o2)cc1`, for which the growth in the assay on NCI-H23 lung was 72.4%; with NCI-H226 lung, 81.4%; with NCI-H322M lung, 96.9%; with HOP-62 NSCLC it was 83.2%; in the assay on NCI-H460 lung it was 45.5%; with HOP-92 NSCLC it was 79%. The growth with NCI-H522 lung was 91.6%; with A549/ATCC NSCLC, 60.3%; in the assay with 786-0 renal, 22.3%; with COLO 205 colon, 64.4%; with DU-145 prostate, 48.1%; with K-562 leukemia, 33%. The growth in the assay with MALME-3M melanoma was 47.6%; with MDA-MB-231 breast, 10.5%; in the assay on RXF 393 renal, 68.7%; in the assay on SF-268 CNS it was 52.8%; in the assay with SF-295 CNS, 79.3%; in the assay on SF-539 CNS, 6.55% (active). The growth was 88.7% in the assay with UACC-257 melanoma and 56.5% in the assay with M14 melanoma.

As for `N#Cc1c(-c2ccccc2)nc(SCC(=O)N2CCOCC2)[nH]c1=O`, the growth with NCI-H23 lung is 104%; in the assay on NCI-H226 lung, 98%; in the assay with NCI-H322M lung, 98.1%; with HOP-62 NSCLC, 83.7%; in the assay on NCI-H460 lung, 105%; with HOP-92 NSCLC, 88.9%. Further, the growth was 83.6% in the assay on NCI-H522 lung; 101% in the assay on A549/ATCC NSCLC; 100% with 786-0 renal; 105% in the assay on COLO 205 colon; 112% in the assay on DU-145 prostate; 89.8% in the assay on K-562 leukemia. For the same compound, the growth in the assay on MALME-3M melanoma is 92.4%; in the assay with MDA-MB-231 breast, 114%; in the assay on RXF 393 renal, 117%; in the assay with SF-268 CNS, 104%; in the assay on SF-295 CNS, 97.1%; in the assay with SF-539 CNS, 97.1%. The growth in the assay on UACC-257 melanoma was 97%; in the assay on M14 melanoma, 100%.

In the case of `Nc1ccn([C@@H]2O[C@H](COP(=O)(O)O[C@@H]3C[C@H](n4cc(F)c(=O)[nH]c4=O)O[C@@H]3COP(=O)(O)O[C@@H]3C[C@H](n4cc(F)c(=O)[nH]c4=O)O[C@@H]3COP(=O)(O)O[C@@H]3C[C@H](n4cc(F)c(=O)[nH]c4=O)O[C@@H]3COP(=O)(O)O[C@@H]3C[C@H](n4cc(F)c(=O)[nH]c4=O)O[C@@H]3COP(=O)(O)O[C@@H]3C[C@H](n4cc(F)c(=O)[nH]c4=O)O[C@@H]3COP(=O)(O)O[C@@H]3C[C@H](n4cc(F)c(=O)[nH]c4=O)O[C@@H]3COP(=O)(O)O[C@@H]3C[C@H](n4cc(F)c(=O)[nH]c4=O)O[C@@H]3COP(=O)(O)O[C@@H]3C[C@H](n4cc(F)c(=O)[nH]c4=O)O[C@@H]3COP(=O)(O)O[C@@H]3C[C@H](n4cc(F)c(=O)[nH]c4=O)O[C@@H]3COP(=O)(O)O[C@@H]3C[C@H](n4cc(F)c(=O)[nH]c4=O)O[C@@H]3COP(=O)(O)OCCOCCOCCOCCOCCOCCO)[C@H](O)C2O)c(=O)n1` (stereo not given in full), the growth with NCI-H23 lung was 33.2%; with NCI-H226 lung it was 72.7%; in the assay on NCI-H322M lung, 83.5%; in the assay with HOP-62 NSCLC, 30%; in the assay with NCI-H460 lung, 6.31% (active); in the assay with HOP-92 NSCLC, 71%. Moreover, the growth with NCI-H522 lung was 45%; with A549/ATCC NSCLC, 11.7%; with 786-0 renal, 28.2%; in the assay with COLO 205 colon, 36.9%; in the assay on DU-145 prostate, 41.6%; with K-562 leukemia it was 53.8%. The growth with MALME-3M melanoma was 64%; in the assay with MDA-MB-231 breast, 91.4%; in the assay on RXF 393 renal it was 63.9%; in the assay with SF-268 CNS, 36.8%; with SF-295 CNS, 1.32% (active); in the assay with SF-539 CNS it was 10.2%. Also, the growth with UACC-257 melanoma was 44.7%; in the assay on M14 melanoma, 9.25% (active).

As to `CCn1nc(-c2ccccn2)c2cccnc2c1=S`, the growth with NCI-H23 lung was 36.8%; with NCI-H226 lung it was 93.8%; in the assay on NCI-H322M lung, 87.3%; in the assay on HOP-62 NSCLC, 98%; in the assay with NCI-H460 lung, 53.7%; in the assay with HOP-92 NSCLC, 73.4%. In addition, the growth is 70.5% in the assay with NCI-H522 lung; 44.8% with A549/ATCC NSCLC; 106% in the assay with 786-0 renal; 30.9% in the assay with COLO 205 colon; 97% in the assay on DU-145 prostate; 35.7% in the assay on K-562 leukemia. The growth in the assay with MALME-3M melanoma is 68.4%; in the assay on MDA-MB-231 breast it was 53.3%; in the assay with RXF 393 renal it was 110%; in the assay with SF-268 CNS, 94.8%; in the assay on SF-295 CNS it was 78.1%; in the assay on SF-539 CNS it was 89.1%. Also, the growth was 35.8% with UACC-257 melanoma and 65% in the assay on M14 melanoma.

For the compound `O=C1/C(=C/c2ccc(O)cc2)Oc2ccc(Cl)cc21`, the growth was 71.4% with NCI-H23 lung; 68.8% with NCI-H226 lung; 82.8% with NCI-H322M lung; 85.6% in the assay on HOP-62 NSCLC; 79.6% in the assay on NCI-H460 lung; 67.1% with HOP-92 NSCLC. For the same compound, the growth with NCI-H522 lung was -65% (active); in the assay with A549/ATCC NSCLC, 79.7%; with 786-0 renal, 71.4%; with COLO 205 colon it was 109%; in the assay on DU-145 prostate it was 114%; in the assay with K-562 leukemia, 96%. The growth in the assay on MALME-3M melanoma was 82.4%; in the assay with MDA-MB-231 breast, 60.1%; with RXF 393 renal, 65.6%; with SF-268 CNS, 93%; in the assay with SF-295 CNS, 89.9%; in the assay on SF-539 CNS it was 66.7%. The growth was 79% with UACC-257 melanoma and 93.9% in the assay with M14 melanoma.
